High-throughput results deposited in PubChem BioAssay by Broad Institute.
C2C12 statin: suppressors of statin myotoxicity in C2C12 myotubes, primary screen, cell-based, single point, plate reader; rescue of ATP level, % at 7.49 µM; 330,000 compounds, 0.78% hits; C2C12 myotubes + simvastatin, ATP luminescence, 48 h; scaled: DMSO 0, geranylgeraniol control 100;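 active means mean ATP rescue above about 67%, or every replicate alone reaching that limit, limit read from the data, passing the limit was not always enough; inconclusive means no clear call, values can overlap the other calls; inactive means mean under the limit and some replicate under it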;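 further: myotubes were challenged with 10 µM simvastatin during compound exposure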
EBV LMP1 NFkB: EBV LMP1-driven NF-kappaB luciferase reporter inhibitors, primary screen, cell-based, luminescence, single point; LMP1-induced NF-kappaB luciferase reporter cells; AID 504558, 2011; 350,000 compounds, 0.69% hits; inhibition, % at 12.5 µM; in the data active means inhibition above about 41%; inconclusive means no clear call, values can overlap the other calls
esBAF inh: Bmi1 luciferase reporter increase in mESCs, primary screen, esBAF inhibitor project, mouse ES cells, Bmi1 luciferase knock-in, single point. 24 h; 100% = twice the neutral-well signal. reporter increase, % at 12.5 µM. 350,000 compounds, 2% hits; in the data active means activation above about 40%; inconclusive means no clear call, values can overlap the other calls;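 further: a rise in the Bmi1 reporter signal indicates esBAF inhibition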
MITF act: activators of MITF-driven TRPM1 promoter reporter, primary screen, cell-based, SK-MEL-5, luciferase, single point. SK-MEL-5 TRPM1-promoter luciferase, 24 h; % of positive control, neutral wells = 0. activation, % at 12.5 µM. 300,000 compounds, 0.75% hits;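 active means mean activation of at least 80% with every replicate also reaching 80%; inconclusive means mean reaches 80% but some replicate falls short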
MITF TRPM1 inh: inhibitors of MITF-dependent TRPM1 promoter reporter, primary screen, cell-based, SK-MEL-5, single point, luciferase; SK-MEL-5 TRPM1 promoter luciferase, 24 h; inhibition, % at 12.5 µM; 330,000 compounds, 0.83% hits; AID 488899, 2010;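 active means mean inhibition across replicates of 60% or more, whatever share of single replicates reaches that level; inconclusive means some that reach 60%, reason not given; inactive means mean inhibition across replicates below 60%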
Wnt act: Wnt/beta-catenin pathway activators, primary screen, cell-based, plate reader, single point | 300,000 compounds, 1.2% hits | Wnt/beta-catenin reporter cell assay, activator | AID 743398, 2014 | activation, % at 9.35 µM; in the data active means activation above about 30%, passing the limit was not always enough; inconclusive means no clear call, values can overlap the other calls
Ring1 derepress: Ring1 mRNA increase in mouse ESCs, confirmation, esBAF inhibitor project, cell-based, mouse ESC, RT-qPCR, cherry-pick; shares compounds with esBAF inh; mouse ESC E14, Ring1 mRNA RT-qPCR fold change; fold change at 33 µM; 550 tested, under 10 active; AID 743176, 2013;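 active means Ring1 gene expression raised more than 2-fold over untreated cells in both replicates at either tested dose; inconclusive means only one replicate above 2-fold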;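 further: Ring1 transcript normalised to actin housekeeping signal by TaqMan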
esBAF Fgf4 qPCR: Fgf4 mRNA decrease in mouse ESCs, confirmation, esBAF inhibitor project, cell-based, mouse ESC, RT-qPCR, cherry-pick; shares compounds with esBAF inh; mouse ESC E14, Fgf4 mRNA qPCR fold change; stronger effect = lower value; Fgf4 expression fold change at 33 µM; 550 compounds, 4% hits; AID 743177, 2013;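 active means Fgf4 expression under 0.8 fold of control in both repeat measurements at one or both tested doses; inconclusive means under 0.8 fold in just a single repeat measurement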;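 further: Fgf4 transcript normalised to actin in duplex TaqMan qPCR; cells exposed to compound for 24 h before lysis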
esBAF Bmi1 qPCR: esBAF inhibition via Bmi1 de-repression, confirmation, cell-based, RT-qPCR, mouse ESC, single point, cherry-pick; shares compounds with esBAF inh; mouse ESE14 ES cells, Bmi1 mRNA qPCR fold; stronger effect = higher value; fold change at 33 µM; 550 tested, under 10 active; AID 743180, 2013;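 active means Bmi1 expression fold change above 6 at either tested concentration, seen in replicate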
A549 cytotox: A549 cell cytotoxicity, cytotoxicity control, plate reader, single point, cherry-pick | shares compounds with esBAF inh | cell viability change % (negative = cytotoxic), % at 25 µM, hits read low | 550 tested, under 10 active; call rule not given here
HepG2 cytotox SP: HepG2 cell cytotoxicity, cytotoxicity control, plate reader, single point, cherry-pick; activity change, negative = inhibition, % at 25 µM; stronger effect = lower value; 550 compounds, 4% hits; shares compounds with esBAF inh; AID 743189, 2013; in the data active means activity change below about -50%
HEK293 tox SP: HEK293 cell cytotoxicity, cytotoxicity control, plate reader, single point, cherry-pick; activity change, negative = inhibition, % at 25 µM, hits read low; 550 compounds, 3% hits; shares compounds with esBAF inh; AID 743190, 2013; in the data active means activity change below about -38%, passing the limit was not always enough
Numbers stand for hits. Most compounds without a hit are left out; they make up all but 4% or so of the library.

Nc1nc(-c2cccc(F)c2)cs1 was read as C2C12 statin inactive, EBV LMP1 NFkB inactive, esBAF inh 57, MITF act inactive, MITF TRPM1 inh inactive, Wnt act inconclusive, Ring1 derepress inactive, esBAF Fgf4 qPCR inconclusive, esBAF Bmi1 qPCR inactive, A549 cytotox inactive, HepG2 cytotox SP inactive and HEK293 tox SP inactive.
Screening CN(CC(=O)Nc1ccccc1Br)C(=O)c1cc2c(s1)CCCCC2 returned C2C12 statin inactive, EBV LMP1 NFkB inactive, esBAF inh 67, MITF act inconclusive, MITF TRPM1 inh inactive, Wnt act 43, Ring1 derepress inactive, esBAF Fgf4 qPCR inactive, esBAF Bmi1 qPCR inactive, A549 cytotox inactive, HepG2 cytotox SP inactive and HEK293 tox SP inactive.
O=C(CN1C(=O)COc2ccc(S(=O)(=O)N3CCCCC3)cc21)NCc1ccc(F)cc1 was read as EBV LMP1 NFkB inactive, MITF act inactive, MITF TRPM1 inh inactive and Wnt act inactive.
Screening CCCC1=Nc2cc(C(=O)NCCCOC(C)C)ccc2Sc2ccccc21 returned EBV LMP1 NFkB inactive, MITF act inactive, MITF TRPM1 inh inactive and Wnt act inactive.
ON=C(CCc1ccccc1)c1ccccc1 was read as C2C12 statin inactive, esBAF inh 74, Wnt act inactive, Ring1 derepress inactive, esBAF Fgf4 qPCR inactive, esBAF Bmi1 qPCR inactive, A549 cytotox inactive, HepG2 cytotox SP inactive and HEK293 tox SP inactive.
For O=C(N[C@@H]1CC[C@H](CC(=O)N2CCCCC2)O[C@H]1CO)c1cccc(F)c1 the results were C2C12 statin inactive and esBAF inh inactive.
`CC(=O)Nc1ccc(CNc2nc3cc(-c4ccc(F)cc4)sc3c(=O)n2C)cc1` gave C2C12 statin inactive, esBAF inh 67.8, Wnt act inactive, Ring1 derepress inactive, esBAF Fgf4 qPCR inactive, esBAF Bmi1 qPCR inactive, A549 cytotox inactive, HepG2 cytotox SP inactive and HEK293 tox SP inactive.
`Cc1ccc(S(=O)(=O)Nc2cccc3c2O[C@H](CN(C)C(=O)Nc2ccc4c(c2)OCO4)[C@@H](C)CN([C@@H](C)CO)C3=O)cc1` gave C2C12 statin inactive and esBAF inh inactive.
Screening COc1cccc(NC(=O)c2sc3nc4n(c(=O)c3c2C)CCC4)c1 returned C2C12 statin inactive, EBV LMP1 NFkB inactive, esBAF inh 57.3, MITF act inactive, MITF TRPM1 inh inactive, Wnt act inactive, Ring1 derepress inactive, esBAF Fgf4 qPCR inactive, esBAF Bmi1 qPCR inactive, A549 cytotox inactive, HepG2 cytotox SP inactive and HEK293 tox SP inactive.
